According to PubChem BioAssay (Tox21):
Values without a mark were called inactive. Results filed as inconclusive are left out. A call without a number means that no potency is given here. Activity calls are given as the source filed them. Unless noted, calls come from the whole dose curve.

How the values were obtained:
[1] = qHTS assay to identify small molecule antagonists of the estrogen related receptor signaling pathway with the pleiotropic PPARgamma coactivator (PGC) from Tox21 10K library - cell viability counter screen (AID 1224840; active = well fitted cell-killing curve with a large enough effect in the repeat runs, not every such curve was filed as active; note: nearly all actives have a fitted effect of over 40% in size); conditions: PGC/ERR reporter cells viability, CellTiter-Fluor, 17.5 h; series mostly up to 92.4 µM
Summary of the method: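 Counter-screen for cytotoxicity: after 17.5 h compound exposure at 37 C, CellTiter-Fluor reagent added to PGC/ERR cells for 30 min and fluorescence read. Cells were seeded at 2,000 per well 6 h before dosing.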

[2] = qHTS assay to identify small molecule antagonists of the estrogen related receptor signaling pathway with the pleiotropic PPARgamma coactivator (PGC) from Tox21 10K library (AID 1224841; call rule not given here; note: actives are mostly falling curves and most rising ones were filed inactive; nearly all actives have a fitted effect of over 50% in size; note: potency is the fitted concentration of half-maximal effect); conditions: PGC/ERR reporter cell line, ONE-Glo luciferase, 18 h; series mostly up to 92.4 µM
Summary of the method: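 Luminescence (One-Glo, 30 min at room temperature) after 18 h compound treatment at 37 C of PGC/ERR reporter cells plated at 2,000 cells/well and settled 6 h beforehand.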

[3] = qHTS assay to identify small molecule agonists of the estrogen related receptor signaling pathway with the pleiotropic PPARgamma coactivator (PGC) from Tox21 10K library (AID 1224842; active = well fitted curve in the direction sought with a large enough effect in the repeat runs; an effect the other way counts as inactive or inconclusive; note: nearly all actives have a fitted effect of over 15% in size; note: potency is the fitted concentration of half-maximal effect); conditions: PGC/ERR reporter cell line, luciferase ONE-Glo, 18 h; series mostly up to 92.4 µM
Summary of the method: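 Luminescence from One-Glo (30 min, room temperature) measured after PGC/ERR cells had 18 h at 37 C with pinned compound (23 nL in DMSO). Cells had been seeded at 2,000 per well and pre-incubated 6 h.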

[4] = molecular target: Thyrotropin receptor (Homo sapiens) (UniProt P16473); experiment: qHTS assay to identify small molecule agonists of the thyroid stimulating hormone receptor (TSHR) signaling pathway (AID 1224843); conditions: TSHR-HEK293 cells, cAMP HTRF, agonist mode, 30 min; series mostly up to 92.4 µM; note: nearly all actives have a fitted effect of over 45% in size
Thyrotropin receptor (Homo sapiens), sequence (P16473 whole entry, looked up): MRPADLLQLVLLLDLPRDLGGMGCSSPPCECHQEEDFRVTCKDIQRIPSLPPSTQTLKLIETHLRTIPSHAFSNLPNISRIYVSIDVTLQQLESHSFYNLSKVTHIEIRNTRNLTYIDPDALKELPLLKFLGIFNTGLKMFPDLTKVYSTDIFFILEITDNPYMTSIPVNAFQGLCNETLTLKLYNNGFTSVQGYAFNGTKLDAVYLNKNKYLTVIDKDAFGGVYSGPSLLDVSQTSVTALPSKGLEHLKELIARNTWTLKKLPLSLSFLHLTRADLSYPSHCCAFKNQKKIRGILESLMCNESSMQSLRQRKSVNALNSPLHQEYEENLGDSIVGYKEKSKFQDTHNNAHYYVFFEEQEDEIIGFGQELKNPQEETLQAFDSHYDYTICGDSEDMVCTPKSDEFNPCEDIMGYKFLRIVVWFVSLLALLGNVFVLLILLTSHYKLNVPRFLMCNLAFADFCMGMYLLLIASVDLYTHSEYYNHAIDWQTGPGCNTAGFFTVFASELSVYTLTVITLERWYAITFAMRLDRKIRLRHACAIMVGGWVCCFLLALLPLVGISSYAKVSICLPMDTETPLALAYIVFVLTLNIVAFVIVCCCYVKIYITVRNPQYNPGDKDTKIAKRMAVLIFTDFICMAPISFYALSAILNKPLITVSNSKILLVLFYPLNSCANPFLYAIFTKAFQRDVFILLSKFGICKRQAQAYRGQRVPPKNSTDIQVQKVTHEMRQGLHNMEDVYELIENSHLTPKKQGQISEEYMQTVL
Summary of the method: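 Agonist activity read as cAMP rise via d2/cryptate HTRF competition, 1 h room-temperature detection, in HEK293 cells expressing TSHR. Fifteen-point titrations, each run in triplicate, with a 30 min room-temperature incubation beforehand.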

[5] = qHTS assay to identify small molecule agonists of the hypoxia (HIF-1) signaling pathway - cell viability counter screen (AID 1224844); conditions: HRE-bla ME-180 viability, CellTiter-Glo luminescence, 17 h; series mostly up to 76.8 µM; note: nearly all actives have a fitted effect of over 50% in size
Summary of the method: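 Cytotoxicity measured by CellTiter-Glo ATP luminescence in the wells also read for beta-lactamase signal. Cells were HRE-bla ME-180 (2,000/well, 0.5% dialyzed FBS), exposed to compounds for 17 h at 37C.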

[6] = qHTS assay to identify small molecule agonists of H2AX (AID 1224845; active = well fitted activation curve with a large enough effect in the signal ratio in the repeat runs, not every such curve was filed as active; the % refers to the signal ratio); conditions: CHO-K1 phospho-H2AX Ser139 HTRF, 3 h; series mostly up to 154 µM
Summary of the method: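 Phospho-H2AX Ser139 measured by HTRF (ex 320 nm; em 665 and 620 nm) after 24 hr antibody incubation. Compounds, 15 concentrations, 0.76% DMSO, were applied to CHO-K1 cells for 3hr at 37C before lysis.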

[7] = qHTS assay to identify small molecule antagonists of the estrogen related receptor (ERR) signaling pathway from Tox21 library (AID 1224848; active = well fitted curve in the direction sought with a large enough effect in the repeat runs; an effect the other way counts as inactive or inconclusive; note: nearly all actives have a fitted effect of over 50% in size); conditions: ERR reporter cell line, luciferase antagonist mode, 18 h; series mostly up to 92.4 µM
Summary of the method: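 Luciferase luminescence (ONE-Glo, 30 min room temperature) was the read-out. Cells of the NTP-supplied ERR line, 2,000 per well, were given 6 h at 37 C before compound addition in DMSO and 18 h exposure at 37 C.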

[8] = qHTS assay to identify small molecule agonists of the estrogen related receptor (ERR) signaling pathway from Tox21 library (AID 1224849); conditions: ERR reporter cell line, ONE-Glo luciferase, 18 h; at 92.4 µM (top of the series) unless noted; note: nearly all actives have a fitted effect of over 15% in size
Summary of the method: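 Luminescent agonist read-out (One-Glo, 30-minute room-temperature incubation) following 18-hour compound treatment at 37 C of the ERR cell line, which had been plated 6 hours before dosing.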

[9] = qHTS assay to identify small molecule agonists of the hypoxia (HIF-1) signaling pathway (AID 1224846; active = well fitted activation curve with a large enough effect in the signal ratio in the repeat runs, not every such curve was filed as active; the % refers to the signal ratio); conditions: HRE-bla ME-180 cells, beta-lactamase ratio, 17 h; series mostly up to 76.8 µM
Summary of the method: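 Compounds added to ME-180 cells carrying hypoxia-response-element beta-lactamase reporter (0.5% dialyzed FBS, 5 h preplating), 17 h at 37C; agonist activity detected by CCF4-AM B/G FRET read-out.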

[10] = qHTS assay to identify small molecule agonists of H2AX - cell viability counter screen (AID 1224847); conditions: CHO-K1 viability, CellTiter-Glo luminescence, 3 h; series mostly up to 154 µM;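 note: wild-type CHO-K1 cells; top concentration of the series differs between compounds; nearly all actives have a fitted effect of over 30% in size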
Summary of the method: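 CHO-K1 wt, 1000 cells/well, o/n 37C; cpds 15 conc, 3 h 37C, 0.76% DMSO; CellTiter-Glo, 30 min RT, luminescence.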

Row | SMILES | outcome [1] | Potency [2] | Potency [3] | Potency [4] | outcome [5] | outcome [6] | outcome [7] | activity change, positive = activation [8] | outcome [9] | outcome [10]
1 | CC/C=C/CCCCCCCCCCOC(C)=O | inactive | inactive | inactive | inactive | inactive | inactive | inactive | 0.111% |  | 
2 | CC(=O)Nc1ccc(OCCOCCOc2ccc(NC(C)=O)cc2)cc1 | inactive | inactive | inactive | inactive |  | inactive |  | -16.6% [at 42.5 µM] | inactive | inactive
3 | CC(C)OC(=O)C(C(=O)OC(C)C)=C1SC=CS1 | inactive | inactive | inactive | inactive |  | inactive |  | -19.5% [at 42.5 µM] |  | 
4 | COc1cnc(NS(=O)(=O)c2ccc(N)cc2)nc1 | inactive | inactive | inactive | inactive | inactive | inactive | inactive | 4.16% [at 42.5 µM] | inactive | inactive
5 | CCCCN1C(=O)c2ccccc2C1=O | inactive | inactive | inactive | inactive | inactive | inactive | inactive | 6.09% | inactive | 
6 | CC(=O)SC[C@@H](C)C(=O)N1CCC[C@H]1C(=O)N[C@@H](Cc1ccccc1)C(=O)O | inactive | inactive | inactive | inactive |  | inactive | inactive | 7.31% [at 42.5 µM] | inactive | inactive
7 | CC/C=C\CCOC(=O)c1ccccc1 | inactive | inactive | inactive | inactive | inactive |  | inactive | 5.28% |  | inactive
8 | C=CC(=O)CC | inactive | inactive | inactive | inactive | inactive | inactive | inactive | -1.79% | inactive | inactive
9 | CCCCC(CC)COC(=O)CC#N (stereo not given) | inactive | inactive | inactive | inactive | inactive | inactive | inactive | -0.23% | inactive | inactive
10 | O=C1Nc2ccccc2C1=O | inactive | 13.6 µM (active) | inactive | inactive | inactive | inactive | inactive | -1.92% | inactive | inactive
11 | N=C(N)S(=O)O | inactive | inactive | inactive | inactive | inactive | inactive | inactive | 2.21% | inactive | inactive
12 | Cc1ccc(OC(=O)CC(C)C)cc1 | inactive | inactive | inactive | inactive | inactive | inactive | inactive | -0.118% | inactive | inactive
13 | CCC(C)(C)C | inactive | inactive | inactive | inactive | inactive | inactive | inactive | -3.65% | inactive | inactive
14 | C=COCCCCO | inactive | inactive | inactive | inactive |  | inactive |  | -29.3% | inactive | inactive
15 | O=C(O)Cc1c(Cl)ccc(Cl)c1Cl | inactive | inactive | inactive | inactive | inactive |  | inactive | 6.33% | inactive | inactive
16 | CC(=O)c1ccc2ccc3ccccc3c2c1 | inactive | inactive | inactive | inactive | inactive |  | inactive | 8.72% | inactive | 
17 | N[C@H]1C(O)O[C@H](CO)[C@@H](O)[C@@H]1O (stereo not given in full) | inactive | inactive | inactive | inactive |  | inactive | inactive | 3.25% [at 42.5 µM] | inactive | inactive
18 | CC[C@@]1(c2ccccc2)NC(=O)N(C)C1=O | inactive | inactive | inactive | inactive | inactive | inactive | inactive | 3.28% [at 42.5 µM] |  | inactive
19 | COC(=O)N/N=C/c1c[n+]([O-])c2ccccc2[n+]1[O-] | inactive | inactive | inactive | inactive | inactive |  | inactive | 16.4% [at 42.5 µM] | inactive | inactive
20 | CCCCCCC(=O)c1ccccc1 | inactive | inactive | inactive | inactive | inactive | inactive | inactive | 3.5% | inactive | inactive
21 | NNC(=O)OCc1ccccc1 | inactive | inactive | inactive | inactive | inactive | inactive | inactive | -10.3% | inactive | inactive
22 | CC1(C)CC(N)CC(C)(C)N1 | inactive | inactive | inactive | inactive | inactive | inactive | inactive | 4.2% | inactive | inactive

Row | SMILES | outcome [1] | Potency [2] | Potency [3] | Potency [4] | outcome [5] | outcome [6] | outcome [7] | activity change, positive = activation [8] | outcome [9] | outcome [10]
23 | C=CCn1cc[n+](C)c1 | inactive | inactive | inactive | inactive | inactive | inactive | inactive | 5.14% | inactive | inactive
24 | C[C@]12C=CC(=O)C=C1[C@@H](F)C[C@@H]1[C@@H]2[C@@H](O)C[C@@]2(C)[C@H]1CC[C@]2(O)C(=O)CO | inactive | inactive | 6.68 µM (active) | inactive |  | inactive | inactive | -4.03% [at 42.5 µM] | inactive | inactive
25 | CC/C=C\CCCCCCCCCCOC(C)=O | inactive | inactive | inactive | inactive |  | inactive | inactive | 0.807% |  | inactive
26 | Cc1ccc(N)nc1 | inactive | inactive | inactive | inactive |  | inactive | inactive | 3.66% | inactive | inactive
27 | COc1ccc2cc(CCC(C)=O)ccc2c1 | inactive | inactive | 13.3 µM (active) | inactive | inactive | inactive | inactive | 114% [at 42.5 µM] (active) |  | inactive
28 | CC(=O)SCC(CC(=O)c1ccc(C)cc1)C(=O)O (stereo not given) | inactive | inactive | inactive | inactive | inactive | inactive | inactive | 8.89% [at 42.5 µM] |  | inactive
29 | COC(=O)/C=C(\C)CCC=C(C)C | inactive | inactive | inactive | inactive |  | inactive | inactive | 1.22% | inactive | inactive
30 | C[n+]1ccccc1/C=N/O | inactive | inactive | inactive | inactive | inactive | inactive | inactive | 0.0992% [at 42.5 µM] |  | inactive
31 | NC(=O)CC[C@@H](N)C(=O)O | inactive | inactive | inactive | inactive |  | inactive | inactive | 1.56% [at 42.5 µM] |  | inactive
32 | N=C(N)N | inactive | inactive | inactive | inactive | inactive | inactive | inactive | 0.947% [at 42.5 µM] | inactive | inactive
33 | CCCCCCCCOCCC#N | inactive | inactive | inactive | inactive | inactive | inactive | inactive | 3% | inactive | inactive
34 | O=C(O)CCCCCCCCCC(=O)O | inactive | inactive | inactive | inactive | inactive | inactive | inactive | 3.45% | inactive | inactive
35 | CC(C)(Sc1cc(C(C)(C)C)c(O)c(C(C)(C)C)c1)Sc1cc(C(C)(C)C)c(O)c(C(C)(C)C)c1 | inactive | inactive | inactive | inactive | inactive | inactive | inactive | 3.41% [at 42.5 µM] |  | inactive
36 | CCCCCCCCCCCC(C)=O | inactive | inactive | inactive | inactive | inactive | inactive | inactive | -0.269% | inactive | inactive
37 | CCN1CCN(C(=O)N[C@@H](C(=O)N[C@@H]2C(=O)N3[C@@H]2SC(C)(C)[C@H]3C(=O)O)c2ccccc2)C(=O)C1=O | inactive | inactive | inactive | inactive | inactive | inactive | inactive | 8.89% [at 42.5 µM] |  | inactive
38 | CCCCOCCCC | inactive | inactive | inactive | inactive | inactive | inactive | inactive | 4.99% | inactive | inactive
39 | CCCc1ncc(C(=O)O)s1 | inactive | inactive | inactive |  | inactive | inactive | inactive | 3.45% [at 42.5 µM] | inactive | inactive
40 | CNC(=O)c1c(I)c(NC(C)=O)c(I)c(C(=O)O)c1I | inactive | inactive | inactive |  | inactive | inactive | inactive | 2.26% [at 42.5 µM] | inactive | inactive
41 | CC(C)(C)C(=O)CC(=O)C(C)(C)C | inactive |  | inactive | inactive | inactive | inactive | inactive | 3.23% | inactive | inactive
42 | O=C1CCCc2c(O)cccc21 | inactive |  | inactive |  | inactive | inactive | inactive | 0.0223% [at 42.5 µM] | inactive | inactive
43 | CO/N=C(\C(=O)O)c1csc(NC(=O)CCl)n1 | inactive | inactive | inactive |  | inactive | inactive | inactive | 4.95% [at 42.5 µM] | inactive | inactive
44 | Cc1ccccc1OCC(=O)O | inactive |  | inactive |  | inactive | inactive | inactive | 0.72% | inactive | inactive
